Screening data from PubChem.
CYP2C19 inhib: inhibitors of human CYP2C19. P33261. CYP2C19 Supersomes, luciferin-H EGE luminescence, 30 min. inhibition, % at 5 µM. actives 21% (n = 96,000). AID 778;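 active means CYP2C19 inhibition above a set limit at 5 µM in the primary screen, cut at about 50% in these data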;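 further: plate controls were negative control wells for no effect and 2.5 mM tranylcypromine positive control for full effect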
CYP2C9 inh: human CYP2C9 inhibition. P11712. CYP2C9 Supersomes, luciferin-H conversion, luminescence. inhibition, % at 5 µM. actives 20% (n = 96,000). AID 777;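 active means blocking of liver enzyme CYP2C9 beyond about 50% at 5 µM, limit read from the data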
PLAP activator: human PLAP activation | activation fold at 20 µM | purified PLAP enzyme, luminescent substrate read-out; active compounds read high | P05187 | actives 1.2% (n = 96,000); in the data active means activation fold above about 2
Target sequence (P05187 whole entry, looked up): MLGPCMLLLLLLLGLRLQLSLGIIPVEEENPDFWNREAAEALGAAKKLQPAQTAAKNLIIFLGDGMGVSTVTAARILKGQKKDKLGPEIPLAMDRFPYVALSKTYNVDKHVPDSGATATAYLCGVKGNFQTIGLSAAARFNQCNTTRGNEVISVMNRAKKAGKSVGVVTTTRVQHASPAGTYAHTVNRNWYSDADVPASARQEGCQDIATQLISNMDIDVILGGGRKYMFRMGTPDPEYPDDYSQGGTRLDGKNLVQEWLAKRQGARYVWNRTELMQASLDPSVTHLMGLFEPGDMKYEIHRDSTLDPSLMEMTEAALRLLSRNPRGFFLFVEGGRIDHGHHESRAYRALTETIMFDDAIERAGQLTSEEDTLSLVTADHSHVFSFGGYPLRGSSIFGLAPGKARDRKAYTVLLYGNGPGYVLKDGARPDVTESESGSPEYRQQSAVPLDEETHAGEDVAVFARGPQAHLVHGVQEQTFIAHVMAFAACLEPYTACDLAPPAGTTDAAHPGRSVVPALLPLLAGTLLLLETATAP
CYP2C9 activ: increases human cytochrome P450 2C9 activity; P11712; recombinant CYP2C9, luciferin-H conversion, luminescence; active compounds read high; factor 1 = untreated enzyme, 0 = blocked; activation factor at 5 µM; actives 1.4% (n = 96,000);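 active means activation factor of 2 or more for CYP2C9 at a 5 µM dose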;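 further: 0 = sulfaphenazole-blocked wells and 1 = vehicle-only wells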
CYP2C19 activ: activators of human cytochrome P450 2C19; P33261; recombinant CYP2C19, luciferin-H EGE luminescence; active compounds read high; 0 = fully inhibited enzyme, 1 = untreated enzyme; activation factor at 5 µM; 96,000 tested, under 10 active;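 active means activation factor of at least 2 at 5 µM in the primary screen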;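 further: 0 = wells with 2.5 mM tranylcypromine and 1 = vehicle-only wells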
The depositor's hits bear a star. A selection: hits, their analogues and other compounds. The true share with any hit is near 31%.

SMILES	CYP2C19 inhib	CYP2C9 inh	PLAP activator	CYP2C9 activ	CYP2C19 activ
COc1ccc(OCC(=O)N2CCN(C(=O)c3cccc4ccccc34)CC2)cc1	2	3	1.4	1	1
N#Cc1ccc(CSc2ncnc3c2cnn3Cc2ccccc2)cc1	11	16	0.9	0.8	0.9
O=C(O)CNC(=O)CCN1C(=O)c2ccccc2C1=O	-4	-23	0.8	1.2	1
O=C(C1CCCN1S(=O)(=O)c1cccc2cccnc12)N1CCN(c2ccccc2)CC1 (stereo unspecified)	16	61*	1.7	0.4	0.8
COC(=O)C1CCN(C(=O)Cc2ccc(Br)cc2)CC1	90*	19	0.9	0.8	0.1
COc1ccc(S(=O)(=O)N2Cc3ccccc3CC2C(=O)O)cc1 (stereo unspecified)	40	25	1.9	0.8	0.6
Cc1ccc(C(=O)NNC(=S)NC(=O)COc2ccccc2)cc1	32	78*	1.5	0.2	0.7
C=CCc1cccc2cc(C(=O)N(CC)CC)c(=O)oc12	8	-124	1.1	2.2*	0.9
CCOC(=O)N1CCN(C(=O)CN(C)S(=O)(=O)c2ccc3c(c2)C(C)(C)C(=O)N3C)CC1	5	20	1.2	0.8	0.9
Nc1cc(-c2ccc(Cl)cc2)nn1S(=O)(=O)c1ccccc1	64*	83*	1	0.2	0.4
CC(C)CNC(=O)NC(=O)CSc1nc2ccccc2n1CC(C)C	47	-8	0.9	1.1	0.5
Cc1noc(C)c1C(=O)Nc1sc2c(c1C(N)=O)CCC2	10	16	1.2	0.8	0.9
COC(=O)C1=C(C)NC(C)=C(C(=O)OC)C1c1ccc(NC(C)=O)cc1	33	52*	1.1	0.5	0.7
Cc1ccccc1NC(=S)N(C)Cc1cccs1	75*	24	0.9	0.8	0.3
CN(C)CCNC(=O)Cn1nc(-c2ccc(Cl)cc2)ccc1=O	8	11	1.1	0.9	0.9
NC(=O)C1CCN(c2nc(-c3ccccc3)nc3ccccc23)CC1	21	54*	0.9	0.5	0.8
COc1ccc(C2(CNC(=O)CCC(=O)O)CCCC2)cc1	8	2	1.2	1	0.9
Cc1ccc(C(=O)Cn2cnc3ccccc3c2=O)cc1C	24	18	0.9	0.8	0.8
CCOC(=O)c1[nH]c2ccc(OC)cc2c1NC(=O)C(C)N1CCC2(CC1)OCCO2 (stereo unspecified)	70*	71*	1.6	0.3	0.3
N#CCCN(C(=O)CSc1ccc2c(c1)OCCO2)c1ccc(F)cc1	47	11	0.9	0.9	0.5
O=C(CN1C2CCC1CC(NC(=O)Nc1ccccc1)C2)NCc1ccco1 (stereo unspecified)	38	26	1.5	0.7	0.6
COc1cccc(N2CCN(Cc3nc(N)nc(N4CCCc5ccccc54)n3)CC2)c1	20	16	1.5	0.8	0.8
Cc1noc(C)c1C(=O)OCC(=O)NC(c1ccccc1)c1ccccc1	9	12	1	0.9	0.9
CCOc1ccc(C2OC(=O)Cc3cc(OC)c(OC)cc32)cc1 (stereo unspecified)	35	26	1	0.7	0.6
Cc1cccc(NC(=O)CC2Nc3cccc4cccc(c34)NC2=O)c1 (stereo unspecified)	41	26	1	0.7	0.6
SMILES	CYP2C19 inhib	CYP2C9 inh	PLAP activator	CYP2C9 activ	CYP2C19 activ
CC1(C)C2CCC1(CS(=O)(=O)N1CCOCC1)C(=O)C2 (stereo unspecified)	0	-36	0.9	1.4	1
COC(=O)C1CC(O)CN1C(=O)c1ccco1 (stereo unspecified)	-23	-22	1.1	1.2	1.2
COC(=O)c1ccc(CON2C(=O)c3ccccc3C2=O)cc1	15	-8	1	1.1	0.9
O=C1C2C3C=CC(C3)C2C(=O)N1Cc1ccccc1 (stereo unspecified)	84*	19	0.9	0.8	0.2
O=C(COC(=O)c1ccccc1Nc1cccc(C(F)(F)F)c1)NCc1ccco1	38	58*	1	0.4	0.6
Cc1cc(NC(=O)C2COc3ccccc3O2)no1 (stereo unspecified)	61*	38	0.9	0.6	0.4
CCc1cc2c(cc3c(=O)n(CC(=O)NCCCN(CC)CC)nc(CC)n32)s1	9	-5	0.8	1	0.9
CCOC(=O)c1c(NC(=O)OC)sc2c1CCC2	1	-9	0.8	1.1	1
O=C(Nc1cc(C(F)(F)F)ccc1N1CCOCC1)c1ccc(Cl)nc1	76*	37	1	0.6	0.2
CCOC(=O)Cc1csc(SCC(=O)/C(C#N)=C(\C)N)n1	95*	19	1	0.8	0.1
COc1ccc(CNC(=O)Cn2nc(-c3ccc4c(c3)OCCO4)ccc2=O)cc1	26	60*	0.9	0.4	0.7
COc1ccc(S(=O)(=O)N2CCCC2C(=O)Nc2ccc(C(C)=O)cc2)cc1 (stereo unspecified)	57*	30	1.3	0.7	0.4
O=C(NCC1CCCO1)C1c2ccccc2C(=O)N1C1CCCCCC1 (stereo unspecified)	8	1	0.8	1	0.9
COC(=O)[C@H](Cc1ccccc1)NC(=O)Nc1ccc(C)cc1	66*	17	0.9	0.8	0.3
Cc1c(NC(=O)COC(=O)C(c2ccc(Cl)cc2)C(C)C)c(=O)n(-c2ccccc2)n1C (stereo unspecified)	31	58*	1.7	0.4	0.7
O=C(CCN1CCCC1)Nc1ccccc1	0	-6	0.9	1.1	1
COc1ccc(C(=O)N(Cc2nc(-c3ccc(C)cc3)no2)C2CCCCC2)cc1OC	82*	81*	1.4	0.2	0.2
Clc1cccc(CSc2nnc(-c3ccccn3)n2Cc2ccco2)c1	50*	85*	1.6	0.2	0.5
CCOc1ccc(Cl)cc1S(=O)(=O)n1cnc2cc(C)c(C)cc21	91*	58*	1.6	0.4	0.1
O=C(Nc1ccncc1)c1cccs1	47	52*	0.9	0.5	0.5
O=C(CSc1nnc(Cc2cccs2)n1-c1ccccc1)NC1CCCCC1	55*	72*	1.4	0.3	0.5
Cn1c(=O)c2c(SCC(=O)Nc3ccc4c(c3)OCCO4)nc(CC(C)(C)C)nc2n(C)c1=O	59*	74*	1.4	0.3	0.4
Cc1c(=O)n(OCc2ccccc2F)c2ccccc2[n+]1[O-]	20	-4	0.9	1	0.8
CCC(=O)c1c[nH]c(C(=O)NCCCn2ccnc2)c1	76*	83*	1.1	0.2	0.2
Cc1ccc(S(=O)(=O)N(C)c2ccc(C(=O)O)cc2)cc1	4	20	1	0.8	1
COc1cc2ccccc2cc1C(=O)Nc1ccccc1N1CCN(S(C)(=O)=O)CC1	50*	47	1.2	0.5	0.5
CCOCCCNC(=O)CN(Cc1ccc(Cl)cc1)S(C)(=O)=O	13	-4	0.9	1	0.9
COc1ccc(CN2CCN(c3ccccn3)CC2)cc1OCc1ccccc1	47	38	1.6	0.6	0.5
CC(Sc1nnc(N)s1)C(=O)Nc1ccc(N2CCOCC2)cc1 (stereo unspecified)	-5	-12	1.3	1.1	1.1
